Data: publication PMC8384837, “Expanding the binding specificity for RNA recognition by a PUF domain”
Residue numbers refer to the chain shown, from its start.

Legend:
Experiment in all cases: yeast three-hybrid, YBZ-1, SC-Leu-His + 0.5 mM 3-AT, 4 days
Conditions in all cases: tags: N-Gal4 AD-HA kept; label: inside an RPR1-promoter hybrid RNA with tandem MS2 sites; ssRNA
PUM1 PUF domain R7-KPV = PUM1 PUF domain R7-KPV (Homo sapiens, UniProt Q14671 828-1176, S1079K;N1080P;E1083V)
How it was run: (§1)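 The interaction score is the logarithmic change in variant frequency from input to selection. It uses log2, with a pseudocount of 1 for absent variants, and frequencies came from PCR-amplified, Illumina-sequenced repeat regions. The libraries were Pumilio-1 PUF domains randomized at the three base-contacting residues per repeat, co-expressed with matching RNA elements in strain YBZ-1 (LexA–MS2 coat fusion, HIS3 reporter). Plating lasted four days on SC-Leu (input) or SC-Leu-His + 0.5 mM 3-AT (selection).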

PUM1 PUF domain R7-KWK = PUM1 PUF domain R7-KWK (Homo sapiens, UniProt Q14671 828-1176, S1079K;N1080W;E1083K)
How it was run: as §1

PUM1 PUF domain R3-TRW = PUM1 PUF domain R3-TRW (Homo sapiens, UniProt Q14671 828-1176, C935T;Q939W)
How it was run: as §1

PUM1 PUF domain R8-LFK = PUM1 PUF domain R8-LFK (Homo sapiens, UniProt Q14671 828-1176, N1122L;Y1123F;Q1126K)
How it was run: as §1

PUM1 PUF domain R3-SRT = PUM1 PUF domain R3-SRT (Homo sapiens, UniProt Q14671 828-1176, C935S;Q939T)
How it was run: as §1

PUM1 PUF domain R4-CMC = PUM1 PUF domain R4-CMC (Homo sapiens, UniProt Q14671 828-1176, N971C;H972M;Q975C)
How it was run: as §1

PUM1 PUF domain R6-RHS = molecular target: T1, PUM1 PUF domain R6-RHS (Homo sapiens, UniProt Q14671 828-1176, N1043R;Y1044H;Q1047S)
T1 sequence: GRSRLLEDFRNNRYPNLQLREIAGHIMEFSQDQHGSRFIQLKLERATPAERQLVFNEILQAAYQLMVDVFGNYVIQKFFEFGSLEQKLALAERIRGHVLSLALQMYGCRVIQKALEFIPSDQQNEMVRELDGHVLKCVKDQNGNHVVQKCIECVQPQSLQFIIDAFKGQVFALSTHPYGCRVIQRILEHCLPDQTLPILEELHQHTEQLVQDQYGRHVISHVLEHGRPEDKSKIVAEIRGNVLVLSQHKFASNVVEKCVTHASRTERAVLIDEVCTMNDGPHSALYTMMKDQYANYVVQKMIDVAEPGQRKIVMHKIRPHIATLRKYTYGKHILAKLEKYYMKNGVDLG
How it was run: as §1

PUM1 PUF domain R6-LYV = molecular target: T2, PUM1 PUF domain R6-LYV (Homo sapiens, UniProt Q14671 828-1176, N1043L;Q1047V)
T2 sequence: T1 sequence with R216L, H217Y, S220V
How it was run: as §1

PUM1 PUF domain R1-KVI = PUM1 PUF domain R1-KVI (Homo sapiens, UniProt Q14671 828-1176, S863K;R864V;Q867I)
How it was run: as §1

PUM1 PUF domain R3-TFG = PUM1 PUF domain R3-TFG (Homo sapiens, UniProt Q14671 828-1176, C935T;R936F;Q939G)
How it was run: as §1

PUM1 PUF domain R3-RSW = PUM1 PUF domain R3-RSW (Homo sapiens, UniProt Q14671 828-1176, C935R;R936S;Q939W)
How it was run: as §1

PUM1 PUF domain R3-VSK = PUM1 PUF domain R3-VSK (Homo sapiens, UniProt Q14671 828-1176, C935V;R936S;Q939K)
How it was run: as §1

PUM1 PUF domain R3-RTI = PUM1 PUF domain R3-RTI (Homo sapiens, UniProt Q14671 828-1176, C935R;R936T;Q939I)
How it was run: as §1

In the case of “GGCUAGAACUAGUGGAUCCCCCGGCGCCCGGCGGCUCGAGCCCGGGUAAGUCUAAAUAGUCUGCAUGCCGCCGGGCGCCAUGCCUGCAGGUCGACUCUAGAAAACAUG”, the binding signal (PUM1 PUF domain R7-KPV) is reported as 4.07 log2 enrichment (interaction score) and the binding signal (PUM1 PUF domain R7-KWK) is reported as 2.57 log2 enrichment (interaction score).

In the case of “GGCUAGAACUAGUGGAUCCCCCGGCGCCCGGCGGCUCGAGCCCGGGUAAGUGUAAAUAGUCUGCAUGCCGCCGGGCGCCAUGCCUGCAGGUCGACUCUAGAAAACAUG”, the binding signal (PUM1 PUF domain R3-TRW) is reported as 4.35 log2 enrichment (interaction score), the binding signal (PUM1 PUF domain R8-LFK) is reported as 4.86 log2 enrichment (interaction score) and the binding signal (PUM1 PUF domain R3-SRT) is reported as 4.56 log2 enrichment (interaction score). The binding signal (PUM1 PUF domain R4-CMC) was 2.5 log2 enrichment (interaction score), the binding signal (PUM1 PUF domain R6-RHS) was 2.73 log2 enrichment (interaction score) and the binding signal (PUM1 PUF domain R6-LYV) was 2.81 log2 enrichment (interaction score).

“GGCUAGAACUAGUGGAUCCCCCGGCGCCCGGCGGCUCGAGCCCGGGUAAGUGUAAAUGGUCUGCAUGCCGCCGGGCGCCAUGCCUGCAGGUCGACUCUAGAAAACAUG” was tested, and the binding signal (PUM1 PUF domain R1-KVI) was 2.15 log2 enrichment (interaction score).

“GGCUAGAACUAGUGGAUCCCCCGGCGCCCGGCGGCUCGAGCCCGGGUAAGUGUAACUAGUCUGCAUGCCGCCGGGCGCCAUGCCUGCAGGUCGACUCUAGAAAACAUG” was tested, and the binding signal (PUM1 PUF domain R3-TFG) was 0.95 log2 enrichment (interaction score).

For “GGCUAGAACUAGUGGAUCCCCCGGCGCCCGGCGGCUCGAGCCCGGGUAAGUGUAAGUAGUCUGCAUGCCGCCGGGCGCCAUGCCUGCAGGUCGACUCUAGAAAACAUG”, the binding signal (PUM1 PUF domain R3-SRT) was 4.32 log2 enrichment (interaction score), the binding signal (PUM1 PUF domain R3-RSW) was 0.87 log2 enrichment (interaction score) and the binding signal (PUM1 PUF domain R3-TFG) was 2.15 log2 enrichment (interaction score).

In the case of “GGCUAGAACUAGUGGAUCCCCCGGCGCCCGGCGGCUCGAGCCCGGGUAAGUAUAAAUAGUCUGCAUGCCGCCGGGCGCCAUGCCUGCAGGUCGACUCUAGAAAACAUG”, the binding signal (PUM1 PUF domain R7-KWK) is reported as 2.56 log2 enrichment (interaction score).

For “GGCUAGAACUAGUGGAUCCCCCGGCGCCCGGCGGCUCGAGCCCGGGUAAGUGUAAUUAGUCUGCAUGCCGCCGGGCGCCAUGCCUGCAGGUCGACUCUAGAAAACAUG”, the binding signal (PUM1 PUF domain R3-TRW) was 0.56 log2 enrichment (interaction score), the binding signal (PUM1 PUF domain R3-SRT) was 1.65 log2 enrichment (interaction score) and the binding signal (PUM1 PUF domain R3-RSW) was 3.81 log2 enrichment (interaction score). For the same sequence, the binding signal (PUM1 PUF domain R3-TFG) was 2.64 log2 enrichment (interaction score), the binding signal (PUM1 PUF domain R3-VSK) was 3.36 log2 enrichment (interaction score) and the binding signal (PUM1 PUF domain R3-RTI) was 3.21 log2 enrichment (interaction score).
